Assay results taken from PubChem BioAssay (NCI).
Compounds without any hit were thinned out: in the full panel of roughly 79,000, 15% have a hit. Unmarked numbers belong to inactive results. Activity calls are given as the source filed them. Cut-off read from the data, not from the text of the source: active = growth inhibition above about 70%; inactive = the rest.

Experiment: NCI Yeast Anticancer Drug Screen. Data for the bub3 strain (AID 167)
Settings: S. cerevisiae bub3 mutant strain, at 50.0 µM, hits give high values
Summary of the method: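 Inhibition values come from growth of compound-treated mutant yeast normalised to vehicle-treated controls.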

Structure (SMILES)	growth inhibition
COC(=O)c1ccccc1OC(=S)N(C)C	0.75%
C=C(C)C#CC1(O)C=C(OC)C(OC)=CC1=O (stereo not given)	-13.1%
CCOC(=O)/C(C#N)=C\N(C)C	9.65%
O=S1c2ccc(Cl)cc2CC(SSC2Cc3cc(Cl)ccc3S(=O)c3ccccc32)c2ccccc21 (stereo not given)	10.5%
O=C1OC(=O)c2ccccc21	-2.2%
Cc1nc(Nc2ccc(Cl)c(Cl)c2)sc1C(/C=C/c1ccc2c(c1)OCO2)=N/Nc1ccc([N+](=O)[O-])cc1[N+](=O)[O-]	-9.55%
O=C(N/N=C/c1ccc(Cl)cc1)C(c1ccccc1)N1CCCCC1 (stereo not given)	8.55%
O=[N+]([O-])c1ccc(N=NN2CCOCC2)cc1	-10.7%
CC(C)(C)C(=O)CC(=O)C(C)(C)C.CC(C)(C)C(=O)CC(=O)C(C)(C)C.CC(C)(C)C(=O)CC(=O)C(C)(C)C.[Co]	-0.6%
CSC(=N\N=C\c1c(F)cccc1Cl)/N=C/N(C)C	-2.85%
O=C(O)c1cscc1Cc1ccccc1	-20.8%
C=C(CCCC(C)OC(C)OCC)[Si](C)(C)C (stereo not given)	-23.6%
CC1(C)N=C(N)N=C(N)N1c1cccc(OCc2cccc([N+](=O)[O-])c2)c1	-30.3%
Cc1cc(S(=O)(=O)O)c(NC(=O)C(=O)C2C=CCS2(=O)=O)cc1Cl (stereo not given)	-8.15%
C=C(C)C(=O)OC1C[C@H](COC(C)=O)C2CC=C(CO)C2C2OC(=O)C(=C)[C@H]12 (stereo not given in full)	-1.25%
CC1(C)[C@H](C(=O)O)CC[C@]1(C)C(=O)O	-0.7%
Brc1ccc(CN(Cc2ccccc2)Cc2ccccc2)cc1	10.7%
CN(C)c1nc(N)nc(CS)n1	-4.15%
CC(=O)Oc1ccc2c(c1)c1c(OC(C)=O)c(N(C)C(C)=O)cc(OC(C)=O)c1n2C	-3.7%
CN(C)CCSCC(=O)N1c2ccccc2Sc2ccc(Cl)cc21	7.95%

Structure (SMILES)	growth inhibition
CC(=O)Oc1cc2c(cc1C(NC(N)=O)c1ccc3c(c1)OCO3)OCO2 (stereo not given)	16.4%
CCCCCCCCCCCCN=Cc1cc(Cc2ccc(O)c(C=NCCCCCCCCCCCC)c2)ccc1O	83.7% (active)
O=c1[nH]c(=O)n(C2CC(O)C(CO)O2)cc1/C=C/Br (stereo not given)	7.35%
CC(C)(C)OC(=O)CC(c1ccccc1)c1ccccc1	49.1%
CC(=O)OCSc1ncnc2c1ncn2CN1CCOCC1	-4.85%
c1ccc(CCCC2Sc3cccc4cccc(c34)S2)cc1	-16%
Cc1c2oc3c(C)ccc(C(=O)NCCN4CCN(c5ccccc5)CC4)c3nc-2c(C(=O)NCCN2CCN(c3ccccc3)CC2)c(N)c1=O	-3.9%
CO/N=C1C=C/C(=N\OC)C\1	-19.1%
C(CCc1nnc2c(n1)CCCC2)Cc1nnc2c(n1)CCCC2	10.1%
Nc1nc2ncn(CC(O)COC(=O)c3ccccc3)c2c(=O)[nH]1 (stereo not given)	27.4%
COC(=O)C1(C(=O)OC)CC(=O)c2c(OC(=O)c3cccc(OC)c3C#N)ccc(OC(=O)c3cccc(OC)c3C#N)c2C1	0.05%
CCCSC(=O)Nc1ccc(Cc2ccc(NC(=O)SCCC)cc2)cc1	16.4%
CCCc1cc(=O)oc2c3c(c4c(c12)OC(C)(C)C=C4)OC(C)[C@H](C)[C@@H]3O (stereo not given in full)	19.8%
COc1cccc(-c2nc(-c3cnccn3)n(Cc3ccccc3)n2)c1	-46.5%
Cc1nc2nc(N)nnc2c(=O)[nH]1	-1.75%
C(=C\P(c1ccccc1)c1ccccc1)/P(/C=C/P(c1ccccc1)c1ccccc1)c1ccccc1	-18.9%
O=C(c1cccs1)c1cccs1	8.3%
Cc1cn(C2CC(OC(=O)C(Cc3ccccc3)NC(=O)OCc3ccccc3)C(COC(=O)C(Cc3ccccc3)NC(=O)OCc3ccccc3)O2)c(=O)[nH]c1=O (stereo not given)	-12.9%
C/C(=C(/O)c1ccc(Cl)cc1)c1nc2cc(Cl)cc([N+](=O)[O-])c2[nH]c1=O	18.9%
CC(=O)OCC1OC(OC(C)=O)C(NS(=O)(=O)Cc2ccccc2)C(OC(C)=O)C1OC(C)=O (stereo not given)	-1.2%

Experiment: NCI Yeast Anticancer Drug Screen. Data for the mlh1 rad18 strain (AID 175)
Settings: S. cerevisiae mlh1 rad18 strain growth inhibition; at 50.0 µM; hits give high values
Summary of the method: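 Genetically defined yeast (DNA repair-deficient) exposed to compounds; growth inhibition determined relative to vehicle.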

Structure (SMILES)	growth inhibition
COC(=O)c1ccccc1OC(=S)N(C)C	-17.4%
C=C(C)C#CC1(O)C=C(OC)C(OC)=CC1=O (stereo not given)	7.35%
CCOC(=O)/C(C#N)=C\N(C)C	13.5%
O=S1c2ccc(Cl)cc2CC(SSC2Cc3cc(Cl)ccc3S(=O)c3ccccc32)c2ccccc21 (stereo not given)	-9%
O=C1OC(=O)c2ccccc21	0.05%
Cc1nc(Nc2ccc(Cl)c(Cl)c2)sc1C(/C=C/c1ccc2c(c1)OCO2)=N/Nc1ccc([N+](=O)[O-])cc1[N+](=O)[O-]	2.45%
O=C(N/N=C/c1ccc(Cl)cc1)C(c1ccccc1)N1CCCCC1 (stereo not given)	13.7%
O=[N+]([O-])c1ccc(N=NN2CCOCC2)cc1	6.55%
CC(C)(C)C(=O)CC(=O)C(C)(C)C.CC(C)(C)C(=O)CC(=O)C(C)(C)C.CC(C)(C)C(=O)CC(=O)C(C)(C)C.[Co]	0.15%
CSC(=N\N=C\c1c(F)cccc1Cl)/N=C/N(C)C	4%
O=C(O)c1cscc1Cc1ccccc1	5.45%
C=C(CCCC(C)OC(C)OCC)[Si](C)(C)C (stereo not given)	-37.9%
CC1(C)N=C(N)N=C(N)N1c1cccc(OCc2cccc([N+](=O)[O-])c2)c1	-14.8%
Cc1cc(S(=O)(=O)O)c(NC(=O)C(=O)C2C=CCS2(=O)=O)cc1Cl (stereo not given)	-8.85%
C=C(C)C(=O)OC1C[C@H](COC(C)=O)C2CC=C(CO)C2C2OC(=O)C(=C)[C@H]12 (stereo not given in full)	25.1%
CC1(C)[C@H](C(=O)O)CC[C@]1(C)C(=O)O	11.4%
Brc1ccc(CN(Cc2ccccc2)Cc2ccccc2)cc1	4.75%
CN(C)c1nc(N)nc(CS)n1	-39.5%
CC(=O)Oc1ccc2c(c1)c1c(OC(C)=O)c(N(C)C(C)=O)cc(OC(C)=O)c1n2C	5.6%
CN(C)CCSCC(=O)N1c2ccccc2Sc2ccc(Cl)cc21	-0.5%

Structure (SMILES)	growth inhibition
CC(=O)Oc1cc2c(cc1C(NC(N)=O)c1ccc3c(c1)OCO3)OCO2 (stereo not given)	12.4%
CCCCCCCCCCCCN=Cc1cc(Cc2ccc(O)c(C=NCCCCCCCCCCCC)c2)ccc1O	96% (active)
O=c1[nH]c(=O)n(C2CC(O)C(CO)O2)cc1/C=C/Br (stereo not given)	-18.1%
CC(C)(C)OC(=O)CC(c1ccccc1)c1ccccc1	-21.9%
CC(=O)OCSc1ncnc2c1ncn2CN1CCOCC1	7.85%
c1ccc(CCCC2Sc3cccc4cccc(c34)S2)cc1	-28.5%
Cc1c2oc3c(C)ccc(C(=O)NCCN4CCN(c5ccccc5)CC4)c3nc-2c(C(=O)NCCN2CCN(c3ccccc3)CC2)c(N)c1=O	-32.6%
CO/N=C1C=C/C(=N\OC)C\1	0.8%
C(CCc1nnc2c(n1)CCCC2)Cc1nnc2c(n1)CCCC2	-2.4%
Nc1nc2ncn(CC(O)COC(=O)c3ccccc3)c2c(=O)[nH]1 (stereo not given)	39.2%
COC(=O)C1(C(=O)OC)CC(=O)c2c(OC(=O)c3cccc(OC)c3C#N)ccc(OC(=O)c3cccc(OC)c3C#N)c2C1	16.9%
CCCSC(=O)Nc1ccc(Cc2ccc(NC(=O)SCCC)cc2)cc1	14.5%
CCCc1cc(=O)oc2c3c(c4c(c12)OC(C)(C)C=C4)OC(C)[C@H](C)[C@@H]3O (stereo not given in full)	26.1%
COc1cccc(-c2nc(-c3cnccn3)n(Cc3ccccc3)n2)c1	-38.8%
Cc1nc2nc(N)nnc2c(=O)[nH]1	-0.1%
C(=C\P(c1ccccc1)c1ccccc1)/P(/C=C/P(c1ccccc1)c1ccccc1)c1ccccc1	-28.1%
O=C(c1cccs1)c1cccs1	-8.45%
Cc1cn(C2CC(OC(=O)C(Cc3ccccc3)NC(=O)OCc3ccccc3)C(COC(=O)C(Cc3ccccc3)NC(=O)OCc3ccccc3)O2)c(=O)[nH]c1=O (stereo not given)	14.3%
C/C(=C(/O)c1ccc(Cl)cc1)c1nc2cc(Cl)cc([N+](=O)[O-])c2[nH]c1=O	53.5%
CC(=O)OCC1OC(OC(C)=O)C(NS(=O)(=O)Cc2ccccc2)C(OC(C)=O)C1OC(C)=O (stereo not given)	20.4%
